Test results published in PubChem BioAssay (NCATS).
Results filed as inconclusive are left out. A call without a number means that no potency is given here. Active and inactive are the calls of the source. Calls follow the shape of the dose curve; as a rule, active = well fitted cell-killing curve with a large enough effect; inconclusive = small, poorly fitted or top-dose-only effect; inactive = flat fitted curve, though single readings scatter.

Assay: qHTS of pediatric cancer cell lines to identify multiple opportunities for drug repurposing: Primary screen for control Hh wild type fibroblast cells (AID 1347106); also: nearly all actives have a fitted effect of over 55% in size
Details: Hh wild-type fibroblast viability, CellTiter-Glo luminescence, 48 h; series mostly up to 46 µM
Text: Drug repurposing or repositioning has been offered as a strategy for drug development in oncology programs. This approach has special potential for childhood cancers and other rare or orphan diseases, where the expected return on new drug development has been a disincentive to pharmaceuticals.
In this project we exploit the poly-pharmacology of drugs to discover new indications via phenotypic screening of a panel of 19 well-characterized cell lines derived from solid tumors seen in children and adolescents. The goal is to identify approved drugs with previously unrecognized anticancer properties that has the potential to reveal new mechanisms and biological processes involved in carcinogenesis or drug resistance. We employed a titration-based paradigm (quantitative high-throughput screening or qHTS), where all compounds were tested at multiple concentrations for their effect on cell viability. Concentration-response curves (CRCs) were derived directly from the primary screen, and both potency and efficacy values were used to identify compounds with robust bioactivity profiles. We screened the NIH Chemical Genomics Center (NCGC) Pharmaceutical Collection (NPC) and Mechanism Interrogation Plate (MIPE) small molecule collections of approved and investigational compounds against these cell lines; and measured metabolically active cells after 48 hours of compound treatment as a proxy for cell viability.
Assay Submitter: Nathalia J. Martinez, National Center for Advancing Translational Sciences, National Institutes of Health, Rockville, MD, USA; email: natalia.martinez@nih.gov
[1] Shen, M et al. Quantitative high-throughput phenotypic screening of pediatric cancer cell lines identifies multiple opportunities for drug repurposing. Oncotarget 2017 Dec 19;9(4):4758-4772. PMID 29435139.
The cells were obtained from University of North Carolina (UNC), Pediatric Preclinical Testing Program (PPT), and Coriell Institute (CI).
qHTS cell viability assay:
Cells were assayed in growth media at a density of 500-1,000 cells/well. Five microliters of cells were dispensed into 1,536-well, white, solid-bottom, TC-treated plates (Greiner Bio One) using a multidrop dispenser and incubated at 37 degrees C, 5% CO2, under a humidified atmosphere for 5 hours. Twenty-three nanoliters of compounds and controls (neutral control DMSO or positive control bortezomib at final concentration of 2.3 µM) were subsequently transferred by Kalypsys pintool. For primary screens, the MIPE collection was tested at 11-point dilutions (final concentrations range from 0.78 nM to 46 µM) and the NPC collection at 8-point dilutions (final concentrations range from 0.59 nM to 46 µM). Compounds tested in follow-up screens were assayed at 11-point dilutions. Cells were incubated for 48 hours, followed by addition of 3 µL of CellTiter-Glo (Promega). After a 15 min incubation at room temperature, samples were analyzed for luminescence intensity using a ViewLux High-throughput CCD imager equipped with clear filters.
Potency is read from the fitted curve at half-maximal effect.

| SMILES | Potency |
| --- | --- |
| CNC(=O)c1c(I)c(NC(=O)CCCCC(=O)Nc2c(I)c(C(=O)O)c(I)c(C(=O)NC)c2I)c(I)c(C(=O)O)c1I | inactive |
| O=C(/C=C/c1ccccc1)NCCO | inactive |
| O=C1CN(/N=C/c2ccc([N+](=O)[O-])o2)C(=O)N1 | inactive |
| C[N+]1(C)[C@@H]2CC(OC(=O)[C@H](CO)c3ccccc3)C[C@H]1[C@@H]1O[C@@H]12 (stereo not given in full) | inactive |
| C#C[C@]1(O)CC[C@H]2[C@@H]3CCc4cc(O)ccc4[C@H]3CC[C@@]21C | inactive |
| CC(=O)c1ccc(OCC(=O)N2CCCCC2)cc1 | inactive |
| NC(=O)C(c1ccccc1)(c1ccccc1)[C@@H]1CCN(CCc2ccc3c(c2)CCO3)C1 | inactive |
| Cc1c(Nc2ncccc2C(=O)O)cccc1C(F)(F)F | inactive |
| Clc1ccccc1-c1nc(-c2ccncc2)no1 | inactive |
| COC(=O)C1=C(C)NC(C)=C(C(=O)OCC(C)C)C1c1ccccc1[N+](=O)[O-] (stereo not given) | inactive |
| Nc1cc(-c2ccncc2)c[nH]c1=O | inactive |
| O=C(O)c1cc(O)c(O)c(O)c1 | inactive |
| CCCCC1C(=O)N(c2ccccc2)N(c2ccc(O)cc2)C1=O (stereo not given) | inactive |
| CC(C)(C)c1nnc(NS(=O)(=O)c2ccc(N)cc2)s1 | inactive |
| O=Cc1ccc(O)c(O)c1O | inactive |
| COC(=O)c1nc(Cl)c(Cl)nc1N | inactive |
| Oc1c(Br)cc(Br)c2cccnc12 | inactive |
| Nc1nc2ccc([N+](=O)[O-])cc2s1 | inactive |
| CC(N)C(=O)OC(C)(C)Cc1ccc(Cl)cc1 (stereo not given) | inactive |
| COc1ccnc2c1CCCCC2S(=O)c1nc2ccccc2[nH]1 (stereo not given) | inactive |

| SMILES | Potency |
| --- | --- |
| [O-][n+]1ccccc1SSc1cccc[n+]1[O-] | 11.6 µM (active) |
| O=C(O)c1ccccc1Nc1cccc(C(F)(F)F)c1 | inactive |
| O=C(CS)Nc1ccccc1 | 16.8 µM (active) |
| CO[C@@]1(NC(=O)Cc2cccs2)C(=O)N2C(C(=O)O)=C(COC(N)=O)CS[C@@H]21 | inactive |
| CCCCCCOc1ccccc1C(N)=O | inactive |
| CC(C)OC(=O)c1cc(C(=O)OC(C)C)cc([N+](=O)[O-])c1 | inactive |
| CCCCCCCCCCCCCCCCCC(=O)O | inactive |
| N=C(N)N | inactive |
| CC1(C)S[C@@H]2[C@H](NC(=O)[C@H](N)c3ccccc3)C(=O)N2[C@H]1C(=O)O | inactive |
| CCC1C(=O)OCC1Cc1cncn1C (stereo not given) | inactive |
| CN1CC(=O)N/C1=N/C(=O)Nc1cccc(Cl)c1 | inactive |
| CCCCCCCCCCCCCCCC(=O)OC(C)C | inactive |
| CC(C(=O)O)c1ccc(C(=O)c2cccs2)cc1 (stereo not given) | inactive |
| CCCSc1ccc2nc(NC(=O)OC)[nH]c2c1 | inactive |
| c1ccc(CCNc2nc(-c3ccccc3)cs2)cc1 | inactive |
| CN(C)[C@@H]1C(=O)C(C(=O)NCN2CCCC2)=C(O)[C@@]2(O)C(=O)C3=C(O)c4c(O)cccc4[C@@](C)(O)C3C[C@@H]12 (stereo not given in full) | inactive |
| C#CC1(O)CC[C@H]2[C@@H]3CCC4=CCCC[C@@H]4[C@H]3CC[C@@]21C (stereo not given in full) | inactive |
| O=C(Nc1ccc(C(=O)O)c(O)c1)c1ccccc1 | inactive |
| O=c1cc(-c2ccccc2)oc2ccccc12 | inactive |
| Cc1ccc(O)c(-n2nc3ccccc3n2)c1 | inactive |
